The campaign covered roughly 370,000 compounds. About 2,100 (0.57%) were called active. Shown is part of a subset that was picked to be rich in actives. A number with no mark means an inactive call.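 Rule for the calls: active = inhibition above mean plus 3 SD of compounds lying within the high and low control bounds (cut at about 19% in these data); inactive = the rest.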

Group 3 secretory phospholipase A2 (Homo sapiens), sequence (Q9NZ20 whole entry, looked up): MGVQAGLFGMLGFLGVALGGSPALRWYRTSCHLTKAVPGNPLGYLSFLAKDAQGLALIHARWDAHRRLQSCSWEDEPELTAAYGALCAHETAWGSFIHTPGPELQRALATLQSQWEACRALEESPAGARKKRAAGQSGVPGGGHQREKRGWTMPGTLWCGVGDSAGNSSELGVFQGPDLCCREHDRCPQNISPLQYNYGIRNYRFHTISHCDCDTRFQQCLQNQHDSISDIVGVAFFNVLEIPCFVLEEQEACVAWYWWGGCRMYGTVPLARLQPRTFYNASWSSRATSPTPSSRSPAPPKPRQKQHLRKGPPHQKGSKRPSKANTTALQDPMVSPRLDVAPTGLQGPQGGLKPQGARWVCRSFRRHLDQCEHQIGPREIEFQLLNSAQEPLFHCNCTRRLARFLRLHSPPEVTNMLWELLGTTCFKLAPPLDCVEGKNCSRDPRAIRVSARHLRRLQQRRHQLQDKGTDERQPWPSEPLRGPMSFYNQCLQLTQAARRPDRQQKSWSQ

This assay addresses Group 3 secretory phospholipase A2 (Homo sapiens) (UniProt Q9NZ20). In words: human group III sPLA2 inhibitors, primary screen, biochemical, QFRET, BODIPY PC-A2 liposome substrate (AID 743126).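 Note: 0% = median of test compound wells and 100% = no enzyme DMSO wells.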 The following applies: QFRET BODIPY PC-A2 liposome hydrolysis, fluorescence; at 12.2 µM; active compounds read high.
One may read the inhibition as the relative decrease from the control value, in per cent. Regarding `Cc1cc(C)nc(NC(=S)N2CCN(c3ccc(C(F)(F)F)cn3)CC2)c1`, the inhibition is 11.2%.

Turning to `Cn1c2c(c(=O)n(C)c1=O)[C@@H]1c3c(ccc4ccccc34)OC[C@@H]1CO2`, the inhibition was 1.04%.

`Cn1cc(Cl)c(C(=O)NNC(=S)Nc2cccc(Cl)c2)n1`: the inhibition was 42.2% (active).

On to `Cc1cccc(C(=O)NC(=S)N(C)C2CCCCC2)c1`, for which the inhibition is 7.08%.

`COC(=O)[C@]12C[C@H](CC(=O)NCc3ccccc3)C(=O)N(CCC3=CCCCC3)C1=C[C@H](C(C)C)O[C@@H]2C1CC1`: the inhibition was -0.06%.

With `CCCCC(=O)N[C@@H]1CC[C@@]23CCCN2C(=O)CCC[C@H]3[C@H]1C`, the inhibition is 7.19%.

Consider `Cc1ccc(C(=O)NC23CC4CC(CC(C4)C2)C3)c(Cl)c1`, for which the inhibition was 15.2%.

`COc1ccccc1OCC(=O)OCn1c(SC)nnc(C)c1=O`: the inhibition is 21.3% (active).

Take `O=C(NNc1ccccn1)c1ccc(Cl)nc1`: the inhibition was 21.1% (active).

Turning to `C=CCn1c(SCC(N)=O)nnc1-c1ccccc1OC`, the inhibition was 6.66%.

As to `CC(C)CNS(=O)(=O)CC1NCCc2ccccc21` (stereo not given), the inhibition was 3.21%.

Consider `COc1cccc(NC(=O)CCNS(=O)(=O)c2ccc3c(c2)oc(=O)n3C)c1`, for which the inhibition is 5.16%.

For `FC(F)(F)c1cccc(Cn2ccc3ccc(-c4ccc5ccn(Cc6ccccc6)c5c4)cc32)c1`, the inhibition was -7.36%.

Consider `O=C(Nc1cccc(Cl)c1)OC1CC2CC1[C@H]1CCCCN1[C@H]2Cc1ccccc1` (stereo not given in full), for which the inhibition is -3.5%.

Turning to `O=C(CN1CCCc2ccccc21)NCc1ccc(F)cc1`, the inhibition was 7.05%.

Take `Nn1c(SCC(=O)Nc2ccc(S(N)(=O)=O)cc2)nnc1-c1n[nH]c2c1CCC2`: the inhibition is 9.17%.

On to `CCN(CC)S(=O)(=O)c1cc(C(=O)Nc2ccccn2)ccc1C`, for which the inhibition is -0.99%.

As to `O=C(NC1CCC1)c1ccc(C#CC2CC2)cn1`, the inhibition is 8.79%.

Consider `C#CCCN([C@H](C(=O)OC)C(C)C)S(=O)(=O)c1ccc(F)cc1Br`, for which the inhibition is 3.19%.

With `Cc1cccc(NC(=S)NCCN(C2CCCCC2)C2CCCC2)c1`, the inhibition is 23.8% (active).

For the compound `CCc1ccccc1NC(=O)CSc1nnc(-c2cccs2)o1`, the inhibition was 0.47%.

As for `Cc1cccc(N2CCN(C(=O)c3ccccc3NC(=O)C3CCCCC3C(=O)O)CC2)c1` (stereo not given), the inhibition was 7.57%.

Turning to `NS(=O)(=O)c1ccc(CCNC(=O)NC2CCCCC2)cc1`, the inhibition is 20.7% (active).

For the compound `COc1cc(C(=O)NNC(=O)c2ccc(S(=O)(=O)N3CCCCC3)cc2)cc(OC)c1OC`, the inhibition is -8.86%.

Regarding `O=C(CSc1nnc(-c2ccccc2)n1Cc1ccco1)Nc1ccccc1-c1ccccc1`, the inhibition was -10.1%.

Turning to `CSC1=NN(c2ccccc2)CN(c2ccccc2)N1C`, the inhibition was 21.7% (active).

Turning to `O=C(CSc1nc2sc3c(c2c(=O)n1-c1ccccc1)CCCC3)NN=Cc1ccc(OCc2ccccc2)cc1`, the inhibition was -1.3%.

On to `O=C(NC(=S)Nc1ncccn1)c1ccccc1Br`, for which the inhibition was 20.2% (active).

As to `COc1ccc(C(=O)NNC(=S)NC(=O)c2ccccc2)cc1`, the inhibition was 31.9% (active).

Take `Cc1ccc(-n2c(SCC(=O)Nc3ccc(S(=O)(=O)Nc4nccs4)cc3)nnc2-c2ccccn2)cc1`: the inhibition is -36.9%.

`O=C(c1ccc2c(c1)C(=O)N(Cc1ccncc1)C2=O)N1CCN(S(=O)(=O)c2ccc(OC(F)(F)F)cc2)CC1`: the inhibition was 0.57%.

As for `COc1ccc(Cl)cc1C(=O)NNC(=S)NC(=O)/C=C/c1ccco1`, the inhibition was 2.13%.

Turning to `CC(C)c1ccc(NC(=S)NC2CC3C=CC2C3)cc1` (stereo not given), the inhibition was 0.31%.

In the case of `O=C(CCS(=O)(=O)c1ccccc1)Nc1ccc(Cl)c(Cl)c1`, the inhibition was -9.24%.

Regarding `CN(C)c1ccc(NC(=O)NC2CCCCN(Cc3ccc(Cl)cc3)C2=O)cc1` (stereo not given), the inhibition is 20.4% (active).

Take `O=C(CSc1nc2ccccc2s1)N=Nc1c(O)[nH]c2ccccc12`: the inhibition was -40.6%.

In the case of `CCOC(=O)C(CC)Sc1ncnc2c1nnn2-c1ccc(F)cc1` (stereo not given), the inhibition is -1.68%.

On to `Cc1cc(=O)[nH]c(SCC(=O)Nc2ccc(Cl)cc2C)n1`, for which the inhibition was 1.76%.

As for `CC(C)CNc1cccc2c1S(=O)(=O)N(Cc1cn(Cc3ccccc3C(F)(F)F)nn1)Cc1ccccc1O2`, the inhibition was 6.58%.

Consider `COc1ccc(N2CCN(CCNS(=O)(=O)c3ccc(Cl)s3)CC2)cc1`, for which the inhibition is 0.02%.

Take `Cc1ccc(NC(=O)Nc2cc(C)nn2-c2ccccc2)cc1`: the inhibition is 3.2%.

As for `COc1ccc2c(C(C)c3ccc(N)cc3)cn(C)c2c1` (stereo not given), the inhibition is 9.83%.

With `Cc1c(Cl)cccc1NC(=S)NCc1ccc2c(c1)OCO2`, the inhibition was 19.5% (active).

For `CC(C)(C)OC(=O)NCCc1ccccc1/C=C/S(=O)(=O)NCc1ccc(F)cc1`, the inhibition is -1.5%.

Take `CC(=O)NN1C(=O)c2ccccc2NC1c1ccccc1` (stereo not given): the inhibition was 4.64%.

With `C[C@H]1[C@H](NC(=O)c2cccc(N(C)C)c2)CC[C@@]23CCCN2C(=O)CCC[C@@H]13`, the inhibition was -4.79%.

`C=CC[n+]1c(-c2ccc(C)cc2)csc1NNC(=O)Nc1ccccc1`: the inhibition was 2.33%.

As to `Cc1nnc(SCCCn2c(N3CCCCC3)nc3c2c(=O)[nH]c(=O)n3C)s1`, the inhibition is -3.33%.

With `NC(=O)C1(C(N)=O)OC1c1ccc(Cl)cc1Cl` (stereo not given), the inhibition was -4.76%.

Consider `NC(c1csc(NC(=O)Nc2cccc(C(F)(F)F)c2)n1)C1CCCCC1` (stereo not given), for which the inhibition was 6.78%.

For `Brc1ccc(C2CC(c3ccccc3)=Nc3ccccc3N2)cc1` (stereo not given), the inhibition was -5.39%.

Regarding `CCc1ccc(-c2nn(-c3ccccc3)cc2CSC(=N)N)cc1`, the inhibition is 15.7%.

For `CC(=O)OCCN1CCCC12CCC(c1ccccc1)CC2` (stereo not given), the inhibition is 11.1%.

For `O=C(c1cn(-c2ccccc2)nc1-c1cccnc1)N1CCN(S(=O)(=O)c2ccccc2F)CC1`, the inhibition is -9.4%.

As to `Nc1ccc2c(c1)C(O)c1ccc(Cl)cc1-2` (stereo not given), the inhibition is 19.6% (active).

`COc1cccc(Cn2cc(COC(=O)Nc3ccc(F)cc3)nn2)c1`: the inhibition was -7.76%.

Regarding `CC(=O)c1ccc(Nc2nc(C(N)c3ccccc3Cl)cs2)cc1` (stereo not given), the inhibition is -4.25%.

For `Fc1ccc2nc(COCc3nc4ccc(F)cc4[nH]3)[nH]c2c1`, the inhibition was -3%.

For `COC(=O)[C@@]12CCCCC=C1N(CCc1ccc(Cl)cc1)C(=O)[C@H]2CC(=O)NCc1ccc(OC)c(OC)c1`, the inhibition is -15%.

As to `CCN(CC)C(=O)CC[C@@H]1CC[C@]2(CCCN(S(=O)(=O)C3CCCCC3)C2)O1`, the inhibition is 11.9%.

As for `CC(Oc1ccc(Cl)cc1)C(=O)Nc1ncccn1` (stereo not given), the inhibition is 1.61%.

Consider `CCOC(=O)NC(=O)C(=CNc1cccc(OC)c1)C(=O)NC(=O)OCC`, for which the inhibition was 5.9%.

As for `Cc1sc2nc(SCC(=O)c3ccc(O)c(O)c3)n(Cc3ccco3)c(=O)c2c1C`, the inhibition is 23.9% (active).

For `Cc1ccccc1NC(=O)Cn1nnc(-c2ccccc2F)n1`, the inhibition was -6.88%.

On to `COc1ccc(-n2c(SCC(=O)Nc3ccc4c(c3)OCCO4)nnc2-c2ccc(Cl)cc2)cc1`, for which the inhibition is 0.31%.

As for `CCn1c(SCC(=O)Nc2ccccc2F)nc2c(c1=O)SC(C)C2` (stereo not given), the inhibition was 0.02%.

For `COc1cccc(CNC(=O)C2CCCN(c3nc4ccccc4o3)C2)c1OC` (stereo not given), the inhibition was 10.2%.

Regarding `CC(=O)c1cc(C#N)c(N2CC(C)OC(C)C2)nc1C` (stereo not given), the inhibition was 10.2%.

Turning to `Cc1cc(=O)n(C)c(=O)n1CCCNc1ccccc1`, the inhibition was -0.01%.

As for `CC(NC(=O)Cn1cc(C(F)(F)F)cc(Cl)c1=O)c1ccccc1` (stereo not given), the inhibition is 0.8%.

For `COc1ccccc1OCc1nnc(SCC(N)=O)n1-c1ccccc1`, the inhibition was 1.71%.

In the case of `COC(=O)C1CN(CC(C)C)CCS(=O)(=O)N1Cc1ccc(F)cc1` (stereo not given), the inhibition was 5.81%.

As to `Cc1cccc(C(=O)Nc2c(-c3ccc(F)cc3)nc3ncccn23)c1`, the inhibition was -0.59%.

Consider `CCOC(=O)C1(Cc2ccccc2)CCN(Cc2cn(C(C)=O)c3ccccc23)CC1`, for which the inhibition was -23.2%.

Consider `Cc1ccccc1NC(=O)C1CCN(c2ncccn2)CC1`, for which the inhibition was 19.5% (active).

Consider `O=C(NNC(=S)Nc1ccc(Br)cc1Cl)c1ccco1`, for which the inhibition is 26.4% (active).

For `COC(CNC(=O)[C@H](Cc1ccccc1)NC1(C(=O)NC2CCCCC2)CCCCC1)OC`, the inhibition was -3.08%.

For `Cc1cc(-n2nc(C)cc2C)n2ncc(-c3ccccc3)c2n1`, the inhibition is 21.3% (active).

For `Cn1c2c(c(=O)n(C)c1=O)C1c3ccccc3OCC1C(C)(C)O2` (stereo not given), the inhibition was 20.6% (active).

Regarding `CSc1ccc(C=Nn2c(-c3ccc(F)cc3)n[nH]c2=S)cc1`, the inhibition is 6.63%.

Turning to `CNC(=S)N/N=C/c1ccc(OCc2ccccc2)c(Br)c1`, the inhibition is 0.16%.

As to `CN(C)S(=O)(=O)c1cccc(C(=O)N/N=C\c2ccco2)c1`, the inhibition was 1.45%.

`CC[C@]1(O)CC2CN(CCc3c([nH]c4ccccc34)[C@@](C(=O)OC)(c3cc4c(cc3OC)N(C=O)[C@H]3[C@@](O)(C(=O)OC)[C@H](OC(C)=O)[C@]5(CC)C=CCN6CC[C@]43[C@@H]65)C2)C1` (stereo not given in full): the inhibition is 13.5%.

As to `COC(=O)c1ccc2nc(-c3ccccc3)c(Cc3ccc(OC)cc3C)n2c1`, the inhibition is -8.3%.

With `CCOC(=O)N1CCN(C(=O)C[C@@H]2C(=O)N(CCc3ccc(Cl)cc3)C3=CCCC[C@]32C(=O)OCC)CC1`, the inhibition was -8.77%.

`O=S(=O)(NC(=S)Nc1ccccc1)c1ccc(F)cc1`: the inhibition is -1.06%.

Regarding `C/C(=N/NC(=O)c1cc(Cl)ccc1O)C12CC3CC(CC(C3)C1)C2`, the inhibition is 22.8% (active).

With `O=C(CSc1nnc(-c2cccs2)n1Cc1ccco1)c1ccc2c(c1)OCO2`, the inhibition is -35.9%.

With `CC1=CC(C)(C)NC(=S)N1NC(=O)c1ccccc1Cl`, the inhibition is 4.76%.

Turning to `COc1ccc2c(c1)CN1CN(CCc3ccccc3)S(=O)(=O)CC21` (stereo not given), the inhibition is 1.49%.

The values are drawn from PubChem BioAssay AID743126 (The Scripps Research Institute Molecular Screening Center, 2013).
